According to PubChem BioAssay (NCI):
About 83,000 compounds went through this panel and 20% of them were active in at least one assay; those are over-represented in the sample as a whole.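 Note: values are percent growth. 100 is the growth of untreated cells, values between 100 and 0 indicate rising inhibition; between -100 and 0 indicates cell death.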 Calls of active or inactive are those of the source. The calls were made as follows: active = growth percent below 10; inactive = the rest.

How the values were obtained:
Experiment in all cases: NCI-60 one-dose screen, 48 h (100 = growth as untreated, 0 = no growth, -100 = all killed)
Conditions in all cases: 10 µM unless noted
SR leukemia = system: SR leukemia
RPMI-8226 leukemia = system: RPMI-8226 leukemia
OVCAR-8 ovarian = system: OVCAR-8 ovarian
OVCAR-5 ovarian = system: OVCAR-5 ovarian
OVCAR-4 ovarian = system: OVCAR-4 ovarian
SK-OV-3 ovarian = system: SK-OV-3 ovarian
IGROV1 ovarian = system: IGROV1 ovarian
HS 578T breast = system: HS 578T breast
NCI/ADR-RES ovarian = system: NCI/ADR-RES ovarian
T-47D breast = system: T-47D breast
BT-549 breast = system: BT-549 breast
MDA-MB-435 melanoma = system: MDA-MB-435 melanoma
SW-620 colon = system: SW-620 colon
MCF7 breast = system: MCF7 breast
HCT-116 colon = system: HCT-116 colon
HCC-2998 colon = system: HCC-2998 colon
KM12 colon = system: KM12 colon

Measured: growth

CCC(CC)n1c(=O)c(SC2=NC3C(NN2)N(CC)C(=O)N3CC)c(C(=O)O)c2ccccc21 (centres undefined)
inactive: SR leukemia 14.4% | RPMI-8226 leukemia 14.4% | OVCAR-5 ovarian 37.3% | OVCAR-4 ovarian 65% | SK-OV-3 ovarian 40.6% | IGROV1 ovarian 32.6% | HS 578T breast 19.3% | NCI/ADR-RES ovarian 20.4% | T-47D breast 68.4% | SW-620 colon 21.7% | MCF7 breast 17.4% | HCC-2998 colon 24% | KM12 colon 20.7%
active: OVCAR-8 ovarian 8.01% | BT-549 breast -21.6% | MDA-MB-435 melanoma 0.0073% | HCT-116 colon 6.91%

CC[C@]12C=CCN3CC[C@]4(C(=C(C(=O)OC)C1)Nc1cc5c(cc14)[C@@H]1[C@H](O5)[C@@H](O)[C@@]4(CC)CC(C(=O)OC)=C5Nc6cc(OC)ccc6[C@@]56CCN1[C@@H]46)[C@@H]32
inactive: OVCAR-8 ovarian 19.5% | OVCAR-5 ovarian 25.4% | OVCAR-4 ovarian 31.2% | SK-OV-3 ovarian 25% | HS 578T breast 11.6% | NCI/ADR-RES ovarian 12.4% | BT-549 breast 37.8%
active: SR leukemia 5.56% | RPMI-8226 leukemia -23.3% | IGROV1 ovarian 6.73% | T-47D breast 9.28% | MDA-MB-435 melanoma -12.5% | SW-620 colon 3.27% | MCF7 breast 6.01% | HCT-116 colon -87.2% | HCC-2998 colon -58.7% | KM12 colon 9.56%

COc1cc2oc(-c3cccc(NC(=O)c4cc(NC(=O)[C@H](C)N)ccc4Cl)c3)cc(=O)c2c(OC)c1OC
inactive: SR leukemia 73.1% | RPMI-8226 leukemia 67.2% | OVCAR-8 ovarian 69% | OVCAR-5 ovarian 106% | OVCAR-4 ovarian 85.9% | SK-OV-3 ovarian 120% | IGROV1 ovarian 96.7% | HS 578T breast 99.9% | NCI/ADR-RES ovarian 88.6% | T-47D breast 67.9% | BT-549 breast 108% | MDA-MB-435 melanoma 105% | SW-620 colon 104% | MCF7 breast 91.4% | HCT-116 colon 94.9% | HCC-2998 colon 100% | KM12 colon 96.3%

CNC(=O)c1cc(Oc2ccc3nc(NC(=O)c4cc(C)cc(C)c4)sc3c2)ccn1
inactive: SR leukemia 30.9% | RPMI-8226 leukemia 51.9% | OVCAR-8 ovarian 91.1% | OVCAR-5 ovarian 104% | OVCAR-4 ovarian 77% | SK-OV-3 ovarian 97.4% | IGROV1 ovarian 88.7% | HS 578T breast 85.8% | NCI/ADR-RES ovarian 76% | T-47D breast 80.1% | BT-549 breast 11.6% | MDA-MB-435 melanoma 40.6% | SW-620 colon 92.7% | MCF7 breast 82% | HCT-116 colon 32.9% | HCC-2998 colon 103% | KM12 colon 91.3%

CC(=O)c1sc(Nc2cccc(Nc3nc(C)c(C)s3)c2)nc1C
inactive: SR leukemia 38.5% | RPMI-8226 leukemia 67.9% | OVCAR-8 ovarian 43.4% | OVCAR-5 ovarian 83.5% | OVCAR-4 ovarian 51.5% | SK-OV-3 ovarian 25.8% | IGROV1 ovarian 26.4% | HS 578T breast 52.7% | NCI/ADR-RES ovarian 55.6% | T-47D breast 13.3% | BT-549 breast 46.2% | MDA-MB-435 melanoma 59.1% | SW-620 colon 62.5% | MCF7 breast 61.7% | HCT-116 colon 44.2% | HCC-2998 colon 80.1% | KM12 colon 60.2%

CCN1C(=O)N(CC)C2C1NN=C1SC(c3ccccc3)=CC(=O)N12 (centres undefined)
inactive: SR leukemia 16.2% | OVCAR-8 ovarian 18.2% | OVCAR-5 ovarian 29.1% | OVCAR-4 ovarian 72.5% | SK-OV-3 ovarian 42.2% | IGROV1 ovarian 41.4% | NCI/ADR-RES ovarian 19.2% | T-47D breast 42.1% | SW-620 colon 18.3% | MCF7 breast 17.7% | HCT-116 colon 14.9% | HCC-2998 colon 21.1% | KM12 colon 27.2%
active: RPMI-8226 leukemia 4.35% | HS 578T breast 3.22% | BT-549 breast -4.35% | MDA-MB-435 melanoma -33.3%

Cc1nc(-c2cc3ccccc3c(N3CCN(C)CC3)n2)cs1
inactive: SR leukemia 102% | RPMI-8226 leukemia 99.2% | OVCAR-8 ovarian 98.8% | OVCAR-5 ovarian 104% | OVCAR-4 ovarian 102% | SK-OV-3 ovarian 97.1% | IGROV1 ovarian 97.3% | HS 578T breast 85.5% | NCI/ADR-RES ovarian 94.3% | T-47D breast 84.3% | BT-549 breast 97.5% | MDA-MB-435 melanoma 99.9% | SW-620 colon 98.6% | MCF7 breast 92.7% | HCT-116 colon 93% | HCC-2998 colon 95.3% | KM12 colon 103%

CS(=O)(=O)c1nccc(-c2c(-c3ccc(F)c(OCCc4ccc(F)cc4)c3)nc3sccn23)n1
inactive: OVCAR-8 ovarian 69.8% | OVCAR-5 ovarian 93.2% | OVCAR-4 ovarian 51.2% | SK-OV-3 ovarian 84.5% | HS 578T breast 35.5% | NCI/ADR-RES ovarian 81.3% | BT-549 breast 57.2% | MDA-MB-435 melanoma 87.2% | SW-620 colon 67.1% | HCT-116 colon 47.6%
active: SR leukemia 0.201% | RPMI-8226 leukemia -43.2% | IGROV1 ovarian -64.9% | T-47D breast -75.5% | MCF7 breast -61% | HCC-2998 colon -91% | KM12 colon -42.9%

COc1ccc(-c2nc3cc(Cl)c(Cl)cc3n2CC(=O)N=Nc2c(O)[nH]c3ccc(Cl)cc23)cc1
inactive: SR leukemia 51.6% | RPMI-8226 leukemia 40.2% | OVCAR-8 ovarian 45.3% | OVCAR-5 ovarian 35.4% | SK-OV-3 ovarian 52.5% | NCI/ADR-RES ovarian 17.8% | BT-549 breast 25.8% | MDA-MB-435 melanoma 16.9% | SW-620 colon 32.1% | MCF7 breast 40% | HCC-2998 colon 29.8% | KM12 colon 59%
active: OVCAR-4 ovarian 5.4% | IGROV1 ovarian 5.72% | HS 578T breast 2.89% | T-47D breast -14.4% | HCT-116 colon 7.71%

CCOC(=O)/C(F)=C/C1CC1CCc1cccc(C(F)(F)F)c1 (centres undefined)
inactive: SR leukemia 106% | RPMI-8226 leukemia 102% | OVCAR-8 ovarian 104% | OVCAR-5 ovarian 100% | OVCAR-4 ovarian 107% | SK-OV-3 ovarian 99.8% | IGROV1 ovarian 113% | HS 578T breast 103% | NCI/ADR-RES ovarian 106% | T-47D breast 108% | BT-549 breast 113% | MDA-MB-435 melanoma 103% | SW-620 colon 102% | MCF7 breast 95% | HCT-116 colon 110% | HCC-2998 colon 109% | KM12 colon 99.1%

CCc1ccc(NC(=O)N[C@@H](Cc2cccc(C)c2)C(=O)N[C@@H]2C(=O)N3CCC[C@H]3C(=O)N3CCCC[C@H]3C(=O)N[C@@H](CO)C(=O)N3C[C@H](C)C[C@H]3C(=O)O[C@H]2C)c(F)c1
inactive: SR leukemia 34.9% | RPMI-8226 leukemia 18.6% | OVCAR-8 ovarian 21.5% | OVCAR-5 ovarian 33.5% | OVCAR-4 ovarian 22.1% | SK-OV-3 ovarian 22.1% | IGROV1 ovarian 43.3% | HS 578T breast 28.5% | NCI/ADR-RES ovarian 37.7% | T-47D breast 27.4% | BT-549 breast 24.9% | MDA-MB-435 melanoma 16.8% | SW-620 colon 34.7% | MCF7 breast 17.6% | HCT-116 colon 11.8% | HCC-2998 colon 23.9% | KM12 colon 37.6%

C#C[C@]1(O)CC[C@H]2[C@@H]3CC=C4c5sc(Nc6ccncc6)nc5CC[C@]4(C)[C@H]3CC[C@@]21C
active: SR leukemia 4.33% | RPMI-8226 leukemia -26.6% | SK-OV-3 ovarian -38.1% | HS 578T breast -33.6% | MDA-MB-435 melanoma -75.2% | SW-620 colon -37.2% | MCF7 breast -42.1% | HCT-116 colon 3.69% | HCC-2998 colon 1.79% | KM12 colon -94.1%
inactive: OVCAR-8 ovarian 51.4% | OVCAR-5 ovarian 38.6% | OVCAR-4 ovarian 59.8% | IGROV1 ovarian 24.4% | NCI/ADR-RES ovarian 33.1% | T-47D breast 39.9% | BT-549 breast 15.9%

C=CCn1c(SCC(=O)Nc2cccc(C(=O)/C=C/c3ccc(Cl)cc3)c2)nc2ccccc2c1=O
active: RPMI-8226 leukemia 9.15%
inactive: SR leukemia 21% | OVCAR-8 ovarian 95% | OVCAR-5 ovarian 97.9% | OVCAR-4 ovarian 87.6% | SK-OV-3 ovarian 110% | IGROV1 ovarian 96.4% | HS 578T breast 87.3% | NCI/ADR-RES ovarian 91% | T-47D breast 78.6% | BT-549 breast 94.6% | MDA-MB-435 melanoma 92.3% | SW-620 colon 77.4% | MCF7 breast 28.3% | HCT-116 colon 15.4% | HCC-2998 colon 94.8% | KM12 colon 88%

CC1CCN(S(=O)(=O)c2ncsc2-c2ccccc2)CC1
inactive: SR leukemia 55.7% | RPMI-8226 leukemia 25.5% | OVCAR-8 ovarian 101% | OVCAR-5 ovarian 94.8% | OVCAR-4 ovarian 88.5% | SK-OV-3 ovarian 95% | IGROV1 ovarian 94.2% | HS 578T breast 40.3% | NCI/ADR-RES ovarian 90% | T-47D breast 90.7% | BT-549 breast 73.5% | MDA-MB-435 melanoma 95.5% | SW-620 colon 100% | MCF7 breast 72.3% | HCT-116 colon 87.5% | HCC-2998 colon 97.4% | KM12 colon 94.8%

CCn1c2ccc(/C=N/NS(=O)(=O)CCN(C)C)cc2c2cc(/C=N/NS(=O)(=O)CCN(C)C)ccc21
inactive: SR leukemia 83.8% | RPMI-8226 leukemia 99.8% | OVCAR-8 ovarian 104% | OVCAR-5 ovarian 100% | OVCAR-4 ovarian 99.8% | SK-OV-3 ovarian 104% | IGROV1 ovarian 77.7% | HS 578T breast 91.1% | NCI/ADR-RES ovarian 98.1% | T-47D breast 102% | BT-549 breast 99.1% | MDA-MB-435 melanoma 96.9% | SW-620 colon 90.8% | MCF7 breast 89.4% | HCT-116 colon 99.4% | HCC-2998 colon 104% | KM12 colon 106%

O=C1c2c(c3c4cccnc4[nH]c3c3ccc4ccccc4c23)C(=O)N1CCN1CCCCC1
inactive: SR leukemia 15.4% | RPMI-8226 leukemia 70.3% | OVCAR-8 ovarian 49.5% | OVCAR-5 ovarian 88.6% | OVCAR-4 ovarian 95.2% | SK-OV-3 ovarian 62.9% | IGROV1 ovarian 42.8% | HS 578T breast 105% | NCI/ADR-RES ovarian 41.2% | T-47D breast 46.4% | BT-549 breast 84.4% | MDA-MB-435 melanoma 69% | SW-620 colon 41.3% | MCF7 breast 14.5% | HCT-116 colon 36.9% | HCC-2998 colon 70% | KM12 colon 99.6%

COc1ccc(-c2nc(SCCC(C)C)nc(N/N=C\c3ccc(O)cc3)c2C#N)cc1
inactive: SR leukemia 25.5% | RPMI-8226 leukemia 42.7% | OVCAR-8 ovarian 47.6% | OVCAR-5 ovarian 101% | OVCAR-4 ovarian 74.9% | SK-OV-3 ovarian 109% | IGROV1 ovarian 68.5% | HS 578T breast 67% | NCI/ADR-RES ovarian 55.1% | T-47D breast 76.7% | BT-549 breast 67.5% | MDA-MB-435 melanoma 49.5% | SW-620 colon 54.1% | MCF7 breast 40.3% | HCT-116 colon 39.6% | HCC-2998 colon 86.8% | KM12 colon 67%
